Source: PubChem BioAssay (NCI)
This is part of a sample that, as a whole, favours compounds with a hit. Of some 83,000 tested, about 20% had one in any assay.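 Assay: single dose, 48 h. Readout: percent growth (0 = no net growth; negative = cell death). Active: <10.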 Unmarked numbers belong to inactive results. The source made the active and inactive calls.

How the values were obtained:
Test in all cases: NCI-60 one-dose screen, 48 h (100 = growth as untreated, 0 = no growth, -100 = all killed)
Details in all cases: 10 µM unless noted
[1] = system: HCT-15 colon
[2] = system: HT29 colon
[3] = system: SNB-75 CNS
[4] = system: SNB-19 CNS
[5] = system: U251 CNS
[6] = system: PC-3 prostate
[7] = system: SK-MEL-5 melanoma
[8] = system: UACC-62 melanoma
[9] = system: LOX IMVI melanoma
[10] = system: SK-MEL-28 melanoma
[11] = system: SK-MEL-2 melanoma
[12] = system: EKVX NSCLC
[13] = system: SN12C renal
[14] = system: UO-31 renal
[15] = system: TK-10 renal
[16] = system: ACHN renal
[17] = system: A498 renal
[18] = system: CCRF-CEM leukemia
[19] = system: MOLT-4 leukemia

SMILES: COc1ccc(C2=NN(C(=O)COc3ccc(Cl)cc3)C(O)(c3cc(F)c(Cl)cc3Cl)C2)cc1 (configuration not stated)
- growth [1]: 98.6%
- growth [2]: 99.4%
- growth [3]: 88.2%
- growth [4]: 94.7%
- growth [5]: 104%
- growth [6]: 75%
- growth [7]: 114%
- growth [8]: 111%
- growth [9]: 83.8%
- growth [10]: 103%
- growth [11]: 99.2%
- growth [12]: 80.5%
- growth [13]: 119%
- growth [14]: 74.7%
- growth [15]: 89.5%
- growth [16]: 104%
- growth [17]: 95.3%
- growth [18]: 7.54% (active)
- growth [19]: 77.3%

SMILES: Cc1cccc[n+]1CCC[n+]1ccccc1C
- growth [1]: 96.7%
- growth [2]: 94.1%
- growth [3]: 103%
- growth [4]: 111%
- growth [5]: 101%
- growth [6]: 95.4%
- growth [7]: 101%
- growth [8]: 109%
- growth [9]: 96.9%
- growth [10]: 103%
- growth [11]: 100%
- growth [12]: 94.6%
- growth [13]: 101%
- growth [14]: 99%
- growth [15]: 88%
- growth [16]: 109%
- growth [17]: 109%
- growth [18]: 99.6%
- growth [19]: 86.1%

SMILES: COc1ccc(C2=NN(C(=O)COc3ccc(Cl)cc3)C(O)(c3cc(F)c(Cl)cc3Cl)C2)cc1OC (configuration not stated)
- growth [1]: 4.88% (active)
- growth [2]: -75.9% (active)
- growth [3]: 3.94% (active)
- growth [4]: 62.7%
- growth [5]: 55.5%
- growth [6]: 32.1%
- growth [7]: 65.4%
- growth [8]: 52.5%
- growth [9]: -35.6% (active)
- growth [10]: -51.6% (active)
- growth [11]: 68.3%
- growth [12]: 61.6%
- growth [13]: 19.8%
- growth [14]: -86.6% (active)
- growth [15]: 16%
- growth [16]: 5.24% (active)
- growth [17]: 141%
- growth [18]: -62.1% (active)
- growth [19]: -32% (active)

SMILES: CC(=O)N[C@@H](CNC(=O)c1cc(NC(=O)c2cc(NC(=O)c3cc(NC(=O)c4nccn4C)cn3C)cn2C)cn1C)CC(=O)Nc1cn(C)c(C(=O)Nc2cc(C(=O)Nc3cc(C(=O)Nc4cc(C(=O)NCCCN(C)CCCNC(=O)c5cccc(C(=O)O)c5)n(C)c4)n(C)c3)n(C)c2)n1
- growth [1]: 103%
- growth [2]: 67.6%
- growth [3]: 107%
- growth [4]: 86.3%
- growth [5]: 64%
- growth [6]: 88.6%
- growth [7]: 96.6%
- growth [8]: 59.1%
- growth [9]: 80.7%
- growth [10]: 107%
- growth [11]: 89.4%
- growth [12]: 102%
- growth [13]: 100%
- growth [14]: 77.1%
- growth [15]: 93.1%
- growth [16]: 75.1%
- growth [17]: 92.9%
- growth [18]: 103%
- growth [19]: 120%

SMILES: ClC1c2ccccc2CCc2ccccc21
- growth [1]: 88.2%
- growth [2]: 74.1%
- growth [3]: 81.6%
- growth [4]: 111%
- growth [5]: 96.6%
- growth [6]: 83.5%
- growth [7]: 96.7%
- growth [8]: 98.5%
- growth [9]: 93.6%
- growth [10]: 112%
- growth [11]: 87.8%
- growth [12]: 94%
- growth [13]: 103%
- growth [14]: 60%
- growth [15]: 101%
- growth [16]: 95.8%
- growth [17]: 102%
- growth [18]: 98.7%
- growth [19]: 107%

SMILES: Cc1cc(NCCN(C(C)C)C(C)C)nc(/N=C(\N)Nc2ccc(Cl)c(C(F)(F)F)c2)n1
- growth [1]: -56.2% (active)
- growth [2]: -86.6% (active)
- growth [3]: -100% (active)
- growth [4]: -83.3% (active)
- growth [5]: -84.4% (active)
- growth [6]: -94% (active)
- growth [7]: -91.5% (active)
- growth [8]: -91.6% (active)
- growth [9]: -70.6% (active)
- growth [10]: -87.2% (active)
- growth [11]: -89.4% (active)
- growth [12]: -17.5% (active)
- growth [13]: -45.6% (active)
- growth [14]: -90.9% (active)
- growth [15]: -80.6% (active)
- growth [16]: -81.1% (active)
- growth [17]: -88.8% (active)
- growth [18]: -68% (active)
- growth [19]: -69.2% (active)

SMILES: Cc1ccc2c(C3C(C#N)=C(N)Oc4cc5ccccc5cc43)cc(=O)oc2c1 (configuration not stated)
- growth [1]: 31%
- growth [2]: 6.66% (active)
- growth [3]: 20.3%
- growth [4]: 29.9%
- growth [5]: 23.5%
- growth [6]: 18.8%
- growth [7]: 13.6%
- growth [8]: 39.2%
- growth [9]: 38.4%
- growth [10]: 64.4%
- growth [11]: 27.8%
- growth [12]: 40%
- growth [13]: 46.3%
- growth [14]: 47.3%
- growth [15]: 47.6%
- growth [16]: 50.6%
- growth [17]: 30.8%
- growth [18]: 13%
- growth [19]: 20.8%

SMILES: CN1CCN(Cn2nc(-c3cc(Cl)cc(Cl)c3Cl)n(/N=C/c3ccc(Cl)cc3)c2=S)CC1
- growth [1]: 93.5%
- growth [2]: 117%
- growth [3]: 107%
- growth [4]: 96.6%
- growth [5]: 93.1%
- growth [6]: 82.4%
- growth [7]: 92.3%
- growth [8]: 90%
- growth [9]: 90.4%
- growth [10]: 111%
- growth [11]: 97.6%
- growth [12]: 118%
- growth [13]: 96.4%
- growth [14]: 88%
- growth [15]: 94.6%
- growth [16]: 100%
- growth [17]: 97.8%
- growth [18]: 33.4%
- growth [19]: 59%
